# Test results reported in PubChem BioAssay AID652104 (National Center for Advancing Translational Sciences (NCATS), 2013).
# Values joined by “and” are separate entries in the source; they are usually repeats but may differ in a detail not shown here. Identical values can stand only once. Among all 410,000 compounds or so, about 7,200 (1.8%) were called active. Inconclusive results (about 7%) are left out. The sample holds actives, similar compounds and a random draw of the others, so the mix is not that of the screen. Values without a mark were called inactive. Calls come from the whole dose curve; as a rule, active = well fitted activation curve with a large enough effect; inconclusive = small, poorly fitted or top-dose-only effect, or another doubt; inactive = no such curve, though single readings can be large or run the other way.
# Assay: qHTS of TDP-43 Inhibitors; note: nearly all actives have a fitted effect of over 50% in size; for growth rescue (activation): % of control where 0% means no effect
# Settings: TDP-43 expressing yeast growth rescue, BacTiter-Glo, 24 h; series mostly up to 46.1 µM; growth rescue (activation): at the top concentration
# Summary of the method: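 Cell-based yeast growth screen: TDP-43 expression induced in galactose, inoculum OD600=0.02 after raffinose pregrowth to mid-log. Read-out BacTiter-Glo luminescence at 24 hr, 30 deg C; inhibition of toxicity seen as signal increase.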
# Potency is the fitted concentration of half-maximal effect.
SMILES,growth rescue (activation),Potency
N#CCSc1nn(-c2ccc(F)cc2)c(=S)s1,,15.8 µM (active)
O=C(CSc1n[nH]c(-c2ccccc2)n1)N1CCCCC1,18.7%,
Nc1nc(Nc2ccccc2F)nc(NC2CCCCC2)c1[N+](=O)[O-],-5.06%,
O=C(NCc1ccc2c(c1)CCN2C(=O)c1ccccc1)Nc1cc(F)ccc1F,-15.6%,
CC1=NNC(=O)C1CCC(=O)N/N=C\c1cccc(Cl)c1 (stereo not given),-7.49%,
CCCCN(CC)CCCNC(=O)c1nn(C)c2c1CS(=O)(=O)c1ccccc1-2,1.93%,
Cc1cc2nc(C(F)(F)F)cc(-c3cccs3)n2n1,7.65%,
O=C(CCc1nc(CN2CCN(S(=O)(=O)c3ccc(Br)cc3)CC2)no1)N1CCCCC1,-11%,
COc1ccc(Cl)cc1C(=O)OCC(=O)NCc1cccs1,-0.926%,
FC(F)(F)c1cc(Nc2nc3ccccc3c3nncn23)ccc1Cl,0%,
COc1ccc(-n2cnc3cc(C(=O)NC4CCCC4)ccc32)cc1,,28.2 µM (active) and 17.8 µM (active)
O=C(CSC1=NCCS1)Nc1nc(-c2ccccc2)cs1,,22.4 µM (active)
O=C1C=C(c2cccc(Br)c2)C[C@@H](c2ccc(F)cc2)C1,,20 µM (active)
Cc1ccc(-c2c3c(=O)n(C)c(=O)n(C)c3cn2-n2cnnc2)cc1,-8.21%,
COc1ccc([C@H]2CC(=O)C=C(c3ccc(OC(F)(F)F)cc3)C2)cc1OC,,14.1 µM (active)
O=C(O)c1cc([N+](=O)[O-])c(Nc2cccc3ccccc23)c([N+](=O)[O-])c1,,11.2 µM (active)
CC(=O)c1ccc(N2CCN(CC(=O)Nc3ccccc3N3CCOCC3)CC2)cc1,-6.9% [at 9.22 µM],
Cc1[nH]nc(-c2ccc(OCc3cnn(-c4ccccc4)c3)cc2O)c1Oc1ccc(Cl)cc1,-0.901%,
O=C(Nc1ccccc1C(=O)O)c1ccc(N2C(=O)C3CC=CCC3C2=O)cc1 (stereo not given),4.44%,
COc1cn(CC(=O)Nc2cccc(C)c2C)c(CN2CCCCC2)cc1=O,8.28%,
CN(C(=O)CSc1nc2ccc(NC(=O)COc3ccccc3)cc2s1)c1ccccc1,27.4%,
CC(Sc1oc(-c2ccco2)nc1S(=O)(=O)c1ccc(Br)cc1)c1ccccc1 (stereo not given),-9.35%,
COC(C[C@H](O)CC(=O)[C@@H](C)OCc1ccccc1)OC,18%,
COc1ccc(C)cc1Nc1n[n+](-c2ccccc2)c(-c2cccc(Cl)c2Cl)s1,,35.5 µM (active)
CCOC(=O)C(=Cc1ccccc1)C(=O)c1ccccc1,,6.31 µM (active)

SMILES,growth rescue (activation),Potency
Cc1ccc(CSc2nc3ccsc3c(=O)n2CCC(C)C)cc1,10.6%,
CCOCCCn1c(SCC(=O)Nc2ccc(CC)cc2)nc2ccccc2c1=O,8.55%,
O=C(CNC(=O)OCc1ccccc1)NC1CCCCNC1=O (stereo not given),-16.7%,
COc1cc(NC(=O)c2cc(-c3ccc(F)cc3OC(C)C)n[nH]2)cc(OC)c1OC,,28.2 µM (active)
CCOC(=O)c1c(NC(=O)COc2cc(C)ccc2C(C)C)sc(C)c1C,8.05%,
COc1ccc2[nH]c3ccc(OC)cc3c2c1,,8.91 µM (active)
O=C(CSc1nn(-c2ccc(F)cc2)c(=S)s1)NC1CCS(=O)(=O)C1 (stereo not given),-20%,
COc1cccc(CNC(=O)CSc2c3c(nc4cc(Cl)ccc24)CCCC3)c1,0%,
N/C(=N\OC(=O)CCC1CCCCC1)c1ccccn1,,8.91 µM (active)
COc1cc(Nc2nc(-c3ccc(OC)c(OC)c3)nc3ccccc23)cc(OC)c1,18.5%,
O=C(Nc1ccc2c(c1)OCO2)C1CC(c2c(F)cccc2Cl)=NO1 (stereo not given),,10 µM (active)
CC(C)NS(=O)(=O)c1ccc(NC(=O)C2CCCCC2)cc1,-2.1%,
Cc1nnc(-c2ccc(Oc3ccc(C)c(C)c3)c([N+](=O)[O-])c2)o1,,20 µM (active)
CCC(=O)N1CCc2cc(Br)cc(S(=O)(=O)NCc3ccc(Cl)cc3)c21,22%,
COc1ccccc1CNC(=O)NCc1noc2ccc(C)cc12,,inactive
Cc1cc(NC(=O)C2CCC(CNS(=O)(=O)c3ccc(Br)s3)CC2)ccc1Br (stereo not given),11.5%,
Cc1cc(C(=O)CCl)c(C)n1CC1COc2ccccc2O1 (stereo not given),,20 µM (active)
OCc1cnc(SCc2ccc(F)cc2)n1Cc1ccc(F)cc1,-17.8%,
Oc1c(C(c2ccccc2Cl)N2CCOCC2)sc2nc(-c3ccco3)nn12 (stereo not given),3.8%,
Cc1nnc(SCC(=O)Nc2cccc(N)c2)n1-c1ccccc1,7.19%,
CCOC(=O)c1cnc2c(C)cc(C)cc2c1Nc1ccc(N2CCOCC2)cc1,22.4%,
CCn1c(=O)cc(OCC(=O)Nc2cc(Cl)c(OC)cc2OC)c2ccccc21,8.79%,
CC(C)c1ccc(NS(=O)(=O)c2ccc3[nH]cc(C(=O)NC4CCCC4)c(=O)c3c2)cc1,0%,
CC1CCc2noc(NC(=O)c3ccc([N+](=O)[O-])cc3)c2C1 (stereo not given),6.42%,
COc1ccc(N2CCN(Cc3nc4c(c(=O)[nH]c(=O)n4C)n3Cc3ccc(Cl)cc3)CC2)cc1,-19.3%,

SMILES,growth rescue (activation),Potency
CCCCC/C=C/C1=CC(=O)C[C@H](c2ccc(Cl)cc2)C1,15.5%,
Cc1nc2ccc(NC(=O)N3CCC(c4ccccc4)C3)cc2nc1C (stereo not given),1.58%,
Cc1nc2nc(SCC(=O)N(Cc3ccccc3)C(C)C)nn2c(C)c1Cc1ccccc1Cl,11.2%,
COc1ccc(-c2nc(CCNC(=O)c3ccc(Br)o3)cs2)cc1,,12.6 µM (active)
CC1=Nc2cc(C(=O)NCc3ccc(C)cc3)ccc2Sc2ccc(Cl)cc21,21.4%,
Cc1ccc(C(=O)CC2(O)C(=O)N(CCc3ccccc3)c3ccc(Br)cc32)cc1 (stereo not given),,35.5 µM (active)
O=C1N(Cc2ccccc2)c2ccc(Cl)cc2C1(O)c1c[nH]c2ccccc12 (stereo not given),25.9%,
O=C(CSc1ccccc1)Nc1cccc(S(=O)(=O)N2CCOCC2)c1,10.9%,
Cc1ccc(Cl)cc1NC(=O)Cc1ccc(-n2c(C)nc3cccnc32)cc1,-9.49%,
Cc1cc(OC(=O)c2ccc(OC(C)C)cc2)c([N+](=O)[O-])c(=O)[nH]1,,22.4 µM (active)
CCCC(=O)N1CCC1(C)C(=O)NS(=O)(=O)c1ccc(Cl)cc1 (stereo not given),20.4%,
CC(C)(C)c1ccc(C(=O)Nc2ccc3c(c2)CCCN3C(=O)c2cccs2)cc1,18.3% [at 9.22 µM],
Cc1ccc(-c2nc(Cn3c(=O)cc(-c4ccccc4)c4c(C)nn(C)c43)c(C)o2)cc1,11.8%,
CC(C)Oc1cc(F)ccc1-c1cc(C(=O)Nc2cccc(Cl)c2)[nH]n1,-0.284%,
O=C1c2ccccc2S(=O)(=O)N1Cc1c(F)cccc1Cl,-8.24%,
COc1ccc(C2CC(=O)NC(=O)C2)cc1,-20.9%,
Cc1ccc(C(=O)Oc2ccc(C(=S)N3CCOCC3)cc2)cc1,26%,
Cc1cccc(OCCCC(=O)Nc2sc3c(c2C(N)=O)CCC(C)C3)c1 (stereo not given),10.1%,
O=C(Nc1cccc(F)c1)NC1CCCc2ccccc21 (stereo not given),,12.6 µM (active)
Cc1ccc(-c2cc(C(=O)Oc3ccccc3Cl)no2)cc1C,10.3%,
Cn1c(=O)c2[nH]c(NCC3CCCO3)nc2n(-c2ccccc2)c1=O (stereo not given),0.787%,
CC(C)CC(=O)NCC(c1ccc2c(c1)OCO2)N1CCN(c2ccc(F)cc2)CC1 (stereo not given),-8.52%,
O=C(Nc1ccc(S(=O)(=O)N2CCC(c3nc4ccccc4s3)CC2)cc1)c1ccccc1F,26.8%,
CCOc1ccc(OCCSc2nc3ccccc3n2CC(=O)O)cc1,-2.71%,
Cn1c(=O)c2c(nc(SCC(=O)Nc3ccc(F)cc3)n2Cc2ccc(Cl)cc2)n(C)c1=O,12.5%,

SMILES,growth rescue (activation),Potency
CCOC(=O)C1CCCN(C(=O)C2CCN(c3nnc(-n4cccc4)s3)CC2)C1 (stereo not given),12%,
COc1ccc(C2CC(=O)C=C(NCC3CCCO3)C2)cc1 (stereo not given),3.96%,
O=C(COC(=O)c1cccc(Cl)c1Cl)NC1CCCCCC1,5.99%,
COc1ccc(C2CC(=O)n3c(nc4ccccc43)S2)cc1OC (stereo not given),-3.84%,
COc1ccccc1CNC(=O)C(=O)NCC(c1ccco1)S(=O)(=O)c1ccc(F)cc1 (stereo not given),18.5%,
CC(C)c1ccc(NC(=O)C2CCN(c3nc(-c4ccc(C(C)C)cc4)no3)CC2)cc1,15.4%,
CC(=O)Nc1cccc(-c2ccnc3c2CC(C)(C(=O)NCc2ccccc2)O3)c1 (stereo not given),18.4%,
Cc1c(-c2nc(-c3ccc4c(c3)OCO4)no2)nnn1-c1ccc(Br)cc1F,13.5%,
COc1ccc(NC(=O)C(c2ccncc2)n2c(=O)c(-c3cc4ccccc4[nH]3)nc3ccccc32)cc1 (stereo not given),,17.8 µM (active)
Cc1ccc(NC(=O)Cc2ccc(NC(=O)N3CCCCc4ccccc43)cc2)cc1,16.1%,
CSc1nnc(NC(=O)c2nc(S(=O)(=O)Cc3ccc(C)cc3)ncc2Cl)s1,,11.2 µM (active)
CCOC(=O)N1CCC(NC(=O)c2cnn(-c3cccc(C)c3)c2C2CCN(C(=O)OC(C)(C)C)CC2)CC1,-5.08%,
CCc1cc2c(cc3c(=O)n(CC(=O)NCCc4ccc(OC)c(OC)c4)ncn32)s1,7.79%,
CCc1ccccc1NC(=O)/C(=C/c1ccccc1)c1ccccc1,-2.9%,
CCN1CCN(C(=O)CN(C)S(=O)(=O)c2ccc3ccccc3c2)CC1,4.91%,
CCN(C(=O)Cn1c(=O)nc(-c2ccccc2)c2cc(Cl)ccc21)c1cccc(C)c1,18.1%,
COc1ccc(-c2onc(C)c2C)cc1S(=O)(=O)NCC1CCN(Cc2cccc(F)c2)CC1,9.63%,
Cc1ccccc1N(C(=O)CNC(=O)c1cccs1)C(C(=O)NC1CCCC1)c1ccncc1 (stereo not given),-16.6%,
Cc1nc2ccccc2c(-c2ccccc2)c1C(=O)c1ccccc1,,22.4 µM (active)
COc1ccccc1N1CCN(c2ncnc3sc(C)c(-c4ccccc4)c23)CC1,,17.8 µM (active)
CCCCN(C)CCCNC(=O)CN1N=C(c2ccc(OC)cc2)CCC1=O,-1.21%,
CCOc1ccc(C(=O)/C=C/c2cn(CC(O)CN3CCCCCC3)c3ccccc23)cc1 (stereo not given),6.38%,
COC(=O)c1cc(NC(=O)CCS(=O)(=O)c2cc(Br)cc3c2N(C(=O)C2CC2)CC3)cc(C(=O)OC)c1,11.2%,
CCn1c(=O)c(=O)n(CC)c2cc(N3CCCCC3)c(NC(=O)c3cccc(F)c3)cc21,-6.82%,
COc1cccc(NC(=O)C(=O)NCC(c2ccc3c(c2)OCO3)N2CCN(C)CC2)c1 (stereo not given),2.35%,
